From PubChem BioAssay
Shown are actives, neighbours in structure and some others; about 11% of the full set was active somewhere.
JMJD2A Tudor = qHTS Assay for Inhibitors of JMJD2A-Tudor Domain; AlphaScreen JMJD2A-Tudor / H3K4me3 peptide binding; Potency, µM (titrated, usually from 114 µM), inactives show top-dose activity change, negative = inhibition, most hits filed as inhibitors; 390,000 tested, 4.4% active; AID 504339, 2011; Lysine-specific demethylase 4A (Homo sapiens), O75164; also: % is scaled to controls: 0 for no effect and ±100 for the full control effect; nearly all actives have a fitted effect of over 50% in size
HP1b binding inh = HTS for Inhibitors of HP1-beta Chromodomain Interactions with Methylated Histone Tails; AID 540317, 2011; Potency, µM (top dose mostly 114 µM), for inactives: at the highest dose activity change, negative = inhibition, most hits filed as inhibitors; 390,000 tested, 0.56% active; AlphaScreen HP1-beta / biotin-H3K9me3 peptide binding; also: nearly all actives have a fitted effect of over 70% in size
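HP1-beta protein (50 nM final) preincubated 30 min at room temperature with biotinylated H3(1-18)K9me3 peptide (50 nM) in PBS pH 7.4, 0.01% Tween-20, then compound added for 30 min. AlphaScreen streptavidin donor/nickel chelate acceptor beads (10 ug/mL final), 30 min dark, luminescence read.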
L3MBTL1 inh = qHTS Assay for the Inhibitors of L3MBTL1; Lethal(3)malignant brain tumor-like protein 1 (Homo sapiens), Q9Y468; 230,000 tested, 0.66% active; Potency, µM (top dose mostly 57.1 µM), for inactives: at the highest dose activity, negative = inhibition, usual class: inhibitors; AlphaScreen L3MBTL1–H3K9me1 peptide binding; also: % is scaled to controls: 0 for no effect and ±100 for the full control effect; nearly all actives have a fitted effect of over 60% in size
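Displacement of a biotinylated histone H3(1-15) peptide monomethylated at Lys9 (75 nM) from L3MBTL1 (50 nM) was measured by AlphaScreen after a 30 min room-temperature compound incubation; cefsulodin titration served as intraplate control.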
G9a inh = qHTS Assay for Inhibitors of Histone Lysine Methyltransferase G9a; AID 504332, 2011; Histone-lysine N-methyltransferase EHMT2 (Homo sapiens), Q96KQ7; 350,000 tested, 8.8% active; G9a H3K9 monomethylation, AlphaScreen, 2 h; Potency, µM (doses to about 102 µM), for the others: at the highest dose activity, negative = inhibition, actives largely listed as inhibitors; also: % is scaled to controls: 0 for no effect and ±100 for the full control effect; nearly all actives have a fitted effect of over 75% in size
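Step 1: enzyme (final 20 nM) with compound, 15 min RT. Step 2: substrate peptide 500 nM and SAM 20 uM, 2 h RT. Step 3: anti-H3K9me1 antibody and AlphaScreen beads, 10 min, then plate read.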
BAZ2B block = qHTS Assay for Inhibitors of BAZ2B | AlphaScreen BAZ2B-H3K14Ac peptide displacement | Potency, µM (series often up to 114 µM), for the others: top-dose activity change, negative = inhibition, most hits filed as inhibitors | 360,000 tested, 4.4% active; also: % is scaled to controls: 0 for no effect and ±100 for the full control effect; nearly all actives have a fitted effect of over 60% in size
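Inhibition is scored as reduced AlphaScreen emission. The BAZ2B/b-H3(5-23)K14Ac complex (50 nM each) in PBS pH 7.4, 0.01% Tween-20 meets compound (up to 110 uM) for 30 min at RT before bead addition.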
Starred values were filed as active, the others as inactive; [ ] = remark or other dose. Calls follow the shape of the dose curve; as a rule, active = well fitted inhibition curve with a large enough effect; inconclusive = small, poorly fitted or top-dose-only effect; inactive = no such curve, though single readings can be large or run the other way. Potency is read from the fitted curve at half-maximal effect.

How did O=C(Nc1cc(S(=O)(=O)N2CCOCC2)ccc1N1CCCC1)c1ccc(Cl)cc1 do in these assays?
JMJD2A Tudor: inconclusive; HP1b binding inh: inconclusive; L3MBTL1 inh: -9.5%; G9a inh: 1.78µM*; BAZ2B block: -5.2%

What do the screens show for `CCOc1ccc(OCC)c(NC(=O)Cn2nc(CC)n3c(cc4sccc43)c2=O)c1`?
JMJD2A Tudor: -14.9%; HP1b binding inh: 10.9%; G9a inh: -23.7%[59 µM]; BAZ2B block: -4.2%

Results for O=C(NCCc1ccccc1)c1ccc(CSc2nc3cccnc3n2Cc2ccccc2F)cc1 ?
JMJD2A Tudor: 5.62µM*; HP1b binding inh: 25.1µM*; G9a inh: 2µM*; BAZ2B block: 14.1µM*

Results for Cc1ccc(C)n1-c1ccc(N2CCOCC2)c([N+](=O)[O-])c1 ?
JMJD2A Tudor: inconclusive; HP1b binding inh: -18.1%; L3MBTL1 inh: 30.4%; BAZ2B block: inconclusive

How did Cc1ccc(Nc2nc(-c3ccc(C)cc3)c(CC(=O)O)s2)cc1 do in these assays?
JMJD2A Tudor: inconclusive; HP1b binding inh: -23.2%; L3MBTL1 inh: -7.2%; G9a inh: 35.5µM*; BAZ2B block: inconclusive

How did Nc1ccc2c(c1)OC1(CCCC1)O2 do in these assays?
JMJD2A Tudor: 44.7µM*; HP1b binding inh: -38.7%; L3MBTL1 inh: -23.8%; G9a inh: 35.5µM*; BAZ2B block: 39.8µM*

Results for C#CCOCCOCCOCCNc1nc(N2CCN(C(=O)Cn3cc(CCCN=C(N)N)nn3)CC2)nc(N2CCN(C(=O)[C@H](C(C)C)n3cc(CCO)nn3)CC2)n1 ?
JMJD2A Tudor: -15.3%; HP1b binding inh: 26.1%; L3MBTL1 inh: 9.2%; G9a inh: 50.1µM*; BAZ2B block: -12.0%

How did COc1ccc(/C=C2\C(=N)N3N=C(CC(=O)N4CCOCC4)SC3=NC2=O)cc1 do in these assays?
JMJD2A Tudor: -1.7%; HP1b binding inh: 4.6%; G9a inh: 15.7%[59 µM]; BAZ2B block: inconclusive

Results for COCCCNC(=O)c1ccc(N2CCCC2)c(NS(=O)(=O)c2ccc(C)cc2)c1 ?
JMJD2A Tudor: -35.8%; HP1b binding inh: 35.3%; L3MBTL1 inh: 16.0%; G9a inh: 7.94µM*; BAZ2B block: inconclusive

Results for COc1ccc2c(c1)CC/C(=C\Nc1ccc3c(c1)OCO3)C2=O ?
JMJD2A Tudor: inconclusive; HP1b binding inh: inconclusive; G9a inh: 2.51µM*; BAZ2B block: inconclusive

How did O=C(Nc1ccc(F)c(F)c1)c1cc(S(=O)(=O)N2CCN(c3ccccn3)CC2)ccc1F do in these assays?
JMJD2A Tudor: -18.0%; HP1b binding inh: 9.5%; G9a inh: inconclusive; BAZ2B block: -0.8%

Results for CCCC(=O)Nc1nc(-c2ccc3c(c2)OCCO3)cs1 ?
JMJD2A Tudor: -10.6%; HP1b binding inh: 21.9%; L3MBTL1 inh: 1.1%; G9a inh: inconclusive; BAZ2B block: -20.7%

Results for COc1ccc(C2=NN(C(=O)c3cccs3)C(O)(C(F)(F)F)C2)cc1 (stereo unspecified) ?
JMJD2A Tudor: 1.4%; HP1b binding inh: 48.5%; G9a inh: -27.1%; BAZ2B block: 13.0%

What do the screens show for `COc1cc([N+](=O)[O-])ccc1-c1ccc(/C=N\n2cnnc2)o1`?
JMJD2A Tudor: inconclusive; HP1b binding inh: 0.5%; L3MBTL1 inh: -0.9%; BAZ2B block: -38.8%

How did COc1ccc(Cl)c2c1[nH]c1nc(SCc3cccnc3)nnc12 do in these assays?
JMJD2A Tudor: -1.0%; HP1b binding inh: 28.1%; L3MBTL1 inh: -10.2%; G9a inh: inconclusive; BAZ2B block: -11.0%

What do the screens show for `CC(CC(=O)Nc1cccc(S(=O)(=O)N2CCCCC2)c1)c1ccccc1` (stereo unspecified)?
JMJD2A Tudor: 5.9%; HP1b binding inh: 43.0%; L3MBTL1 inh: inconclusive; G9a inh: inconclusive; BAZ2B block: 0.1%

How did COc1ccc(Cn2ncc3c4sc(C)cc4n(C)c3c2=O)cc1 do in these assays?
JMJD2A Tudor: -6.8%

How did OCCCc1nc2n(n1)C(c1ccccc1)C=C(c1ccccc1)N2 (stereo unspecified) do in these assays?
JMJD2A Tudor: -16.3%; HP1b binding inh: 60.3%; G9a inh: 39.8µM*; BAZ2B block: -4.9%

How did O=C1OC2C[C@H]1[C@@H]1C(=O)N(Cc3ccccc3)CCC1C2I (stereo partly specified) do in these assays?
G9a inh: -22.4%[59 µM]

How did COc1ccccc1-c1nc(SCC(=O)Nc2ccc(C)c(C)c2)n[nH]1 do in these assays?
JMJD2A Tudor: -18.2%; HP1b binding inh: 38.4%; G9a inh: -33.8%[59 µM]; BAZ2B block: 1.1%
